Screening results as filed in PubChem BioAssay.
TDP1 inh = inhibitors of human tyrosyl-DNA phosphodiesterase TDP1; 350,000 tested, 0.28% active; Q9NUW8; Potency, µM (top dose mostly 130 µM), for the others: at the top dose activity change, negative = inhibition, usual class: inhibitors; recombinant TDP1, AlphaScreen DNA substrate cleavage; also: potency is read from the fitted curve at half-maximal effect; nearly all actives have a fitted effect of over 40% in size
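Recombinant E. coli-expressed Tdp1 (1 nM) preincubated with compound 15 min at RT, then 5'-biotin/3'-phosphotyrosine-FITC DNA substrate (15 nM) added for 5 min. AlphaScreen beads (10 ug/ml) added, 10 min RT; tyrosine-FITC cleavage read as signal loss.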
TDP1 cell noCPT = qHTS for Inhibitors of human tyrosyl-DNA phosphodiesterase 1 (TDP1): qHTS in cells in absence of CPT; 420,000 tested, 15% active; Potency, µM (titrated, usually from 46.2 µM), inactives show top-dose activity change, negative = growth inhibition, most hits filed as inhibitors; AID 686978, 2013; DT40 Tdp1-/- hTDP1 cells, no CPT, ATP luminescence, 48 h; also: potency is read from the fitted curve at half-maximal effect; nearly all actives have a fitted effect of over 55% in size
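A cellular qHTS used chicken DT40 cells lacking endogenous Tdp1 but carrying stably transfected human TDP1. Compounds were applied without camptothecin, and cell growth kinetics were judged by ATP-dependent luminescence after ≥48 hr.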
CtBP-E1A blk = blocks the CtBP interaction with E1A. 340,000 tested, 0.49% active. AlphaScreen GST-E1A/His-CtBP binding, 1536-well; stronger effect = lower value. activity change, % (no concentration beside the values); in the data active = activity change below about -65%; inconclusive = mostly about -30% to -63%
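GST-E1A and His-tagged CtBP (125 nM each as 5X stock) were preincubated with pin-transferred compound for 2 h at 37 °C in the dark, then glutathione donor and nickel acceptor beads were added for 1 h before AlphaScreen reading.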
IL-1B inflam inh = inhibitors of inflammasome signaling (IL-1 beta secretion) | THP-1 LPS/ATP IL-1B secretion, AlphaLISA, 16 h; stronger effect = lower value | activity change, % at 57.5 µM | 360,000 tested, 4.7% active | AID 743279; in the data active = activity change below about -50%; inconclusive = mostly about -30% to -49%
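Secreted IL-1B measured by AlphaLISA bead assay after 16 h compound exposure of THP-1 cells; compounds (final up to 57.5 uM) added 1 h before LPS (250 ng/mL) and ATP (1.25 mM) stimulation; lower signal means less secretion.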
DT40 TDP1 CPT = growth inhibition of DT40 Tdp1-/-;hTDP1 cells with camptothecin (screen for TDP1 inhibitors) | chicken DT40 Tdp1-/-;hTDP1 cells + 20 nM CPT, ATP luminescence, 48 h | Potency, µM (top dose mostly 46.2 µM), inactives show at the highest dose activity change, negative = growth inhibition, usual class: inhibitors | 420,000 tested, 12% active; also: potency is read from the fitted curve at half-maximal effect; nearly all actives have a fitted effect of over 55% in size
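Chicken DT40 Tdp1-/- cells complemented with human TDP1, 400 cells/well, exposed to compounds plus 20 nM camptothecin for at least 48 h at 37 C; viability read as ATP content by CellTiter-Glo luminescence.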
Six1-Eya2 blk = Six1/Eya2 interaction inhibition | activity change, % (concentration not given with the values) | AlphaScreen GST-Six1/His-Eya2 binding, biochemical; stronger effect = lower value | 360,000 tested, 0.56% active | Q15475+O00167; in the data active = activity change below about -65%; inconclusive = mostly about -30% to -63%
Target sequence (O00167 whole entry, looked up): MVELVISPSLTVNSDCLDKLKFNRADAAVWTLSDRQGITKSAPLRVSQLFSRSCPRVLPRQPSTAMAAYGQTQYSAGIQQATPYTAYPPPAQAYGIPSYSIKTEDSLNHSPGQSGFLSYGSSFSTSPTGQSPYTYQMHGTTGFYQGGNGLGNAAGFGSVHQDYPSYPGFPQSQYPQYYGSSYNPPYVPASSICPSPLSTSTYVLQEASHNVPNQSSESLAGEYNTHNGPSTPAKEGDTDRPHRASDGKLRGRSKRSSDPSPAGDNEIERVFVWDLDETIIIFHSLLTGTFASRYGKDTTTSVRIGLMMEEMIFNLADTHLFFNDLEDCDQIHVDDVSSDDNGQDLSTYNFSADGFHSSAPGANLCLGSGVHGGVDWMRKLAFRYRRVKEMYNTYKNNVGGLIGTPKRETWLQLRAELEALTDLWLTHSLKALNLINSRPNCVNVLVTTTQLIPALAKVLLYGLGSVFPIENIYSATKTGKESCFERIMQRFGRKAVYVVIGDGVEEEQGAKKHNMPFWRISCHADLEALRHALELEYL
Target sequence (Q15475 whole entry, looked up): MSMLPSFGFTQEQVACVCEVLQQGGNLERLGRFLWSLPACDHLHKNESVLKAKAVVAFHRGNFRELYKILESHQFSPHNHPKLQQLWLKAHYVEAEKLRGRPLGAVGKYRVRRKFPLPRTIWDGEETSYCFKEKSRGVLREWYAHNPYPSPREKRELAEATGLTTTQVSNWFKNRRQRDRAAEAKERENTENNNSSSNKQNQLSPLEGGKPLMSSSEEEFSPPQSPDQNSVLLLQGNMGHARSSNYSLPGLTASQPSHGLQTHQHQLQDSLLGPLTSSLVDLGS
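Six1/Eya2 binding was read as AlphaScreen signal after compounds were pinned into GST-Six1 plus His-tagged Eya2 (5X stock 250/500 nM) in pH 8.0 Tris/NaCl/TCEP buffer, beads added, then incubated 1 h, 37 C, dark.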
* hit, by the source's call; ? = inconclusive; . = no result given. Most compounds without a hit are left out; they make up all but 18% or so of the library. Unless noted, calls follow the shape of the dose curve; as a rule, active = well fitted curve in the direction sought with a large enough effect; inconclusive = small, poorly fitted or top-dose-only effect, or another doubt; inactive = no such curve, though single readings can be large; an effect the other way counts as inactive or inconclusive. % is scaled to controls: 0 for no effect and ±100 for the full control effect.

SMILES | TDP1 inh | TDP1 cell noCPT | CtBP-E1A blk | IL-1B inflam inh | DT40 TDP1 CPT | Six1-Eya2 blk
Oc1ccc2ccccc2c1CNc1ccc2ccccc2c1 | . | ? | -23.3 | -100.0* | -9.4% | -19.1
Cc1nc2cc(-c3ccccc3)nn2c(C)c1CCC(=O)NCCc1ccccc1 | -3.5% | ? | . | . | 16.4µM* | .
O=C(Nc1ccc(NC(=O)c2ccco2)nc1)c1cccc(F)c1 | -19.2% | -20.0% | -12.7 | -26.4 | 5.8% | -6.1
O=S1(=O)CCOC[C@H](CC2CCCCC2)N1Cc1ccccc1F | . | 20µM* | 4.9 | -16.3 | ? | 2.5
COc1cccc(C(=O)Nc2nc3ccccc3[nH]2)c1 | 7.9% | ? | -3.4 | -19.1 | -23.2% | -2.1
COc1ccc(-c2ccc3[nH]c4c(c3c2)CCN2C[C@@H]([C@H](C)O)[C@@H](N(C)C(=O)Nc3cc(Cl)cc(Cl)c3)C[C@@H]42)cc1 | . | 4.61µM* | -28.1 | 0.0 | 9.2µM* | -13.9
CCc1ccc(OCCCC(=O)NCc2ccccc2)cc1 | 4.3% | 20.6µM* | 8.1 | 5.7 | 29.1µM* | 5.9
N#Cc1cccc(-c2ccc3ncnc(NC4CCNCC4)c3c2)c1 | . | -25.5% | . | . | -21.8% | .
CCCCN(CC)CCNC(=O)c1cc2c(-c3ccc(Cl)cc3)nn(C)c2s1 | 0.0% | ? | -11.4 | -97.2* | ? | -19.4
COC(=O)[C@@]1(Cc2ccc(OC)cc2)[C@H]2c3cc(C(=O)N4CCCC4)n(Cc4nc5ccccc5[nH]4)c3C[C@H]2CN1C(=O)c1ccccc1 | 15.9% | . | . | . | . | .
C#CC[N+](C)(C)CCCCCCCCC | 1.8% | 2.31µM* | -0.1 | -68.0* | 2.31µM* | 12.4
Cc1cc(NC(=O)COC(=O)c2cc([N+](=O)[O-])ccc2N2CCOCC2)ccc1Br | . | 16.4µM* | -6.3 | ? | ? | -4.6
COc1ccc(Oc2ncc3nc(-c4cccs4)c(=O)n(-c4ccccc4)c3n2)cc1 | . | -10.8% | . | . | 2.3% | .
C[C@@H](c1ccccc1)N1C[C@@H](COCc2ccccc2)Oc2cc(N3CCC[C@H]3CO)ccc2S1(=O)=O | . | 20.6µM* | -4.4 | ? | ? | -10.3
COc1ccc(O)c(C(=O)c2cnn(C(=O)c3cccc(N(C)C)c3)c2)c1 | 0.6% | 18.4µM* | 0.7 | -23.6 | 18.4µM* | -6.5
Cc1sc(Nc2ccc([N+](=O)[O-])cc2)nc1-c1c(C)n(C)n(-c2ccccc2)c1=O | 2.9% | 23.1µM* | 2.5 | -20.9 | ? | 5.2
CCCCn1c(N)c(N(CCC(C)C)C(=O)c2ccc3ccccc3c2)c(=O)[nH]c1=O | -9.0% | -27.0% | . | 7.4 | -18.1% | -0.8
CNc1ncnc2sc(-c3ccccc3)cc12 | 5.4% | ? | 17.7 | -76.7* | 16.4µM* | 0.0
COc1ccc(N2C(=O)/C(=C\c3ccco3)N=C2SCC(=O)NC(C)(C)C)cc1Cl | 5.4% | ? | 4.0 | ? | ? | -10.3
O=C(CN1C(=O)CSc2ccc(S(=O)(=O)N3CCCC3)cc21)NCc1ccc(Cl)cc1 | 2.6% | ? | . | . | ? | .
Cc1ccc2[nH]c(C)c(CCN(Cc3cccnc3)C(=S)NC(C)(C)C)c2c1 | . | ? | 3.5 | -10.3 | ? | -10.6
CCOc1nc(C)cc(COC)c1C(N)=O | 1.1% | 0.4% | -8.5 | 15.9 | 1.2% | 4.9
O=C(NCC1CC1)C1Cc2c(-c3ccccc3Oc3ccccc3)ccnc2O1 (stereo unspecified) | . | -43.9% | 1.3 | -8.1 | ? | -1.8
CN(C)CCNc1ncnc2sc(-c3ccccc3)cc12 | . | 18.4µM* | 4.8 | -72.2* | ? | 3.8
CCOC(=O)c1c(S(=O)(=O)N2CCCC(C(=O)N3CCN(c4cccc(C)c4C)CC3)C2)c(C)n(C)c1C (stereo unspecified) | 6.4% | 9.2µM* | . | . | 7.31µM* | .
SMILES | TDP1 inh | TDP1 cell noCPT | CtBP-E1A blk | IL-1B inflam inh | DT40 TDP1 CPT | Six1-Eya2 blk
Cc1ccc2[nH]c(=O)c(CN(Cc3ccco3)C(=O)c3cccs3)cc2c1 | 5.0% | . | . | . | . | .
Cc1ccc(S(=O)(=O)N(C)C)cc1NC(=S)NC1CCCC(C)C1C (stereo unspecified) | -4.3% | ? | 6.9 | -4.1 | 20.6µM* | -0.1
O=C(Cn1ccc(=O)[nH]c1=O)c1ccc([N+](=O)[O-])o1 | . | 2.06µM* | -7.7 | ? | 5.17µM* | 1.9
COCCCn1c(=NC(=O)c2ccncc2)c(C#N)cc2c(=O)n3cccc(C)c3nc21 | 5.5% | ? | 2.3 | 13.8 | ? | -0.3
COc1ccc(/C=N/NC(=O)c2ccccc2OCc2ccccc2)c(OC)c1 | 2.5% | 18.4µM* | -8.2 | -10.5 | ? | -11.1
CCCc1nn(C)c(C(=O)Nc2ccc(C(C)(C)C)cc2)c1Cl | -2.6% | ? | 10.4 | 23.6 | ? | 29.0
COc1ccc(-c2ccc(SCC(=O)Nc3nccs3)nn2)cc1OC | 79.4µM* | ? | 86.0 | 50.0 | 11.2% | 140.6
O=C(OCC(=O)N1CCOCC1)c1cccc(F)c1 | . | -14.2% | 10.9 | 5.1 | 4.2% | -1.4
CCOc1ccc(NC(=O)CCn2ccnc2)cc1 | . | 14.8% | 3.7 | 3.5 | 7.9% | 1.9
Cc1cc(NC(=O)CCN2CCN(C)CC2)ccc1Br | . | 8.7% | 14.4 | -15.7 | 17.4% | -13.1
CC(C)C1N=C(c2ccc3c(c2)OCO3)CC(c2ccccc2O)N1 (stereo unspecified) | 6.8% | 4.61µM* | -3.2 | -18.6 | 5.17µM* | 1.8
C=CCNC(=O)C(=O)NCC(c1ccc2c(c1)OCO2)N1CCN(c2ccc(F)cc2)CC1 (stereo unspecified) | 5.7% | ? | -5.7 | 36.1 | 16.4µM* | -10.0
O=C(O)c1ccc(OCc2cn3ccccc3n2)cc1 | . | -2.0% | -1.9 | 43.9 | 8.7% | 2.0
C=C(C)CC1(NC(C)c2ccccc2)CCCCC1 (stereo unspecified) | 2.2% | ? | 3.8 | 11.5 | 23.1µM* | 20.7
C/C(=C\C(=S)Nc1ccccc1)Nc1ccc2ccccc2c1 | -2.7% | ? | 6.4 | 9.6 | 18.4µM* | -11.4
COc1cc(NS(=O)(=O)c2ccc3[nH]c4c(c3c2)CCCC4)cc(OC)c1OC | 12.4% | 0.581µM* | . | . | 0.92µM* | .
